Results filed as inconclusive are left out. Values without a mark were called inactive. Active and inactive are the calls of the source. Unless noted, calls follow the shape of the dose curve; as a rule, active = well fitted curve in the direction sought with a large enough effect in the repeat runs; inconclusive = weak or mixed curves; inactive = no such curve, though single readings can be large; an effect the other way counts as inactive or inconclusive.

Experiment [1] in a line: qHTS assay to identify small molecule agonists of the vitamin D receptor (VDR) signaling pathway - cell viability counter screen (AID 743224). Also: series mostly up to about 63 µM; % is scaled to controls: 0 for no effect and ±100 for the full control effect; nearly all actives have a fitted effect of over 50% in size. The method, boiled down:
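In parallel with the bla FRET readout, cytotoxicity toward VDR-bla cells after 16 h compound exposure was assessed by CellTiter-Glo, with luminescence recorded after a 30 min room-temperature incubation.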
Background: In qHTS, concentration-response curves come from the screen itself.

Experiment [2] in a line: qHTS assay to identify small molecule antagonists of the vitamin D receptor (VDR) signaling pathway - cell viability counter screen (AID 743225). Also: % is scaled to controls: 0 for no effect and ±100 for the full control effect; nearly all actives have a fitted effect of over 50% in size. A digest of the protocol:
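Compounds were pinned onto VDR-bla HEK 293T cells together with 1-alpha,25-dihydroxyvitamin D3 at 3 nM final. After 16 h at 37C and 5% CO2 plus the reporter readout, cell viability was measured by CellTiter-Glo luminescence (30 min, room temperature).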

Experiment [3] in a line: qHTS assay to identify small molecule agonists of the NFkB signaling pathway (AID 1159509; active = well fitted curve in the direction sought with a large enough effect in the signal ratio in the repeat runs, not every such curve was filed as active; the % refers to the signal ratio; also: series mostly up to about 61 µM; % is scaled to controls: 0 for no effect and ±100 for the full control effect). A digest of the protocol:
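Agonist activity was read as beta-lactamase-driven FRET change (460 and 530 nm emission, 405 nm excitation) following 1.5 hr substrate loading at room temperature. Beforehand, ME-180 NFkB-bla reporter cells were treated with compounds for 5 hr at 37 C.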

The nature of experiment [4]: qHTS assay to identify small molecule agonists of the NFkB signaling pathway - cell viability counter screen (AID 1159515; calls by dose curve; also: series mostly up to about 61 µM; % is scaled to controls: 0 for no effect and ±100 for the full control effect; nearly all actives have a fitted effect of over 55% in size). A digest of the protocol:
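Plate 2,000 NFkB-bla ME-180 cells/well; incubate overnight. Add compounds, 5 hr at 37 C. Add FRET substrate, 1.5 hr RT. Add CellTiter-Glo, 30 min RT; read luminescence.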

The nature of experiment [5]: qHTS assay to identify small molecule agonists of the endoplasmic reticulum stress response signaling pathway (AID 1159516; active = well fitted activation curve with a large enough effect in the signal ratio in the repeat runs, not every such curve was filed as active; the % refers to the signal ratio; also: % is scaled to controls: 0 for no effect and ±100 for the full control effect). The method, boiled down:
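Beta-lactamase expression from the ER stress response element in HeLa reporter cells is quantified with the LiveBLAzer B/G FRET substrate, read at 405 nm excitation after 2 hr at room temperature, following 5 hr compound treatment at 37 C.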

Experiment [6] in a line: qHTS assay to identify small molecule agonists of the endoplasmic reticulum stress response signaling pathway - cell viability counter screen (AID 1159517; calls by dose curve; also: series mostly up to about 61 µM; % is scaled to controls: 0 for no effect and ±100 for the full control effect; nearly all actives have a fitted effect of over 50% in size). A digest of the protocol: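 ESRE-bla HeLa cells (1,500/well) were plated overnight at 37 C and exposed to compounds for 5 hr. After the 2 hr beta-lactamase substrate read, CellTiter-Glo went into the same wells, and luminescence was read after 30 min at room temperature.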

The nature of experiment [7]: qHTS assay to identify small molecule antagonists of the retinoid-related orphan receptor gamma (ROR-gamma) signaling pathway - cell viability counter screen (AID 1159520). Also: % is scaled to controls: 0 for no effect and ±100 for the full control effect; nearly all actives have a fitted effect of over 50% in size. A digest of the protocol: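 Cytotoxicity was read from cellular ATP (CellTiter-Glo luminescence) after 16 hr at 37 C with 1 uM doxycycline induction. The inducer was added 2 hr after compound transfer to Tet-on ROR gamma CHO cells.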

The target in experiment [8] is Nuclear receptor ROR-gamma (Homo sapiens) (UniProt P51449). Description: qHTS assay to identify small molecule antagonists of the retinoid-related orphan receptor gamma (ROR-gamma) signaling pathway (AID 1159521). The method, boiled down:
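Test compounds were applied to Tet-on RORγ CHO cells 2 h ahead of doxycycline hyclate (1 uM final). Luciferase reporter activity was quantified by luminescence after 16 h at 37 C and 5% CO2.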

Experiment [9] can be described thus: qHTS assay to identify small molecule agonists of the AP-1 signaling pathway (AID 1159526; calls by dose curve; also: % is scaled to controls: 0 for no effect and ±100 for the full control effect).
Experiment [10] has as its target Retinoic acid receptor RXR-alpha (Homo sapiens) (UniProt P19793). The experiment can be described thus: qHTS assay to identify small molecule agonists of the RXR signaling pathway (AID 1159527; calls by dose curve; also: % is scaled to controls: 0 for no effect and ±100 for the full control effect; nearly all actives have a fitted effect of over 35% in size). A digest of the protocol: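 Using 9-cis retinoic acid as the reference agonist, chemicals were tested in HEK 293T cells […] for 16 hr; substrate loading lasted 2 hr at room temperature.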

A short description of experiment [11]: qHTS assay to identify small molecule antagonists of the retinoid acid receptor (RAR) signaling pathway - cell viability counter screen (AID 1159551). Also: % is scaled to controls: 0 for no effect and ±100 for the full control effect; nearly all actives have a fitted effect of over 35% in size. A digest of the protocol:
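Viability of C3RL4 cells is quantified from ATP by luminescence after 6 h treatment at 37 C with compounds and 1 uM retinol.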

Experiment [12] is described as follows: qHTS assay to identify small molecule antagonists of the retinoic acid receptor (RAR) signaling pathway (AID 1159552). The method, boiled down: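 Test chemicals and DMSO controls were pin-transferred onto C3RL4 cells a day after seeding; retinol (1 uM final) followed at once. Luminescent reporter output was quantified after 6 hr of co-incubation and 30 min with detection reagent.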

The nature of experiment [13]: qHTS assay to identify small molecule agonists of the retinoic acid receptor (RAR) signaling pathway (AID 1159553). Also: potency is read from the fitted curve at half-maximal effect. A digest of the protocol: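 Compounds dissolved in DMSO were pinned onto C3RL4 cells seeded the previous day, and plates were held 6 hr at 37 C. RARE-driven luciferase output was then read by luminescence.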
Experiment [14] is described as follows: qHTS assay to identify small molecule agonists of the RXR signaling pathway - cell viability counter screen (AID 1159529). The method, boiled down:
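Compounds dissolved in DMSO were pinned onto HEK 293T cells carrying a beta-lactamase reporter under RXR-alpha control and incubated 16 hr. Cytotoxicity was then quantified by CellTiter-Glo luminescence.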

Experiment [15] in a line: qHTS assay to identify small molecule agonists of the AP-1 signaling pathway - cell viability counter screen (AID 1159525; calls by dose curve; also: nearly all actives have a fitted effect of over 55% in size). A digest of the protocol:
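Intracellular ATP by Cell Titer Glo luminescence (30 min, RT) in the same ME-180 AP-1-bla wells after the 5 h compound exposure at 37 °C. Normalised to tetra n-octyl ammonium bromide and DMSO controls.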

Experiment [16] can be described thus: qHTS assay to identify small molecule antagonists of the estrogen related receptor (ERR) signaling pathway - cell viability counter screen (AID 1224818). Also: series mostly up to about 46 µM; % is scaled to controls: 0 for no effect and ±100 for the full control effect. A digest of the protocol:
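Cytotoxicity check run alongside the ERR antagonist screen: cells exposed to test compounds 17.5 h at 37 C, viability taken as CellTiter-Fluor fluorescence intensity.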

A short description of experiment [17]: qHTS assay to identify small molecule antagonists of the estrogen related receptor signaling pathway with the pleiotropic PPARgamma coactivator (PGC) cell viability counter screen (AID 1224822). A digest of the protocol: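 Viable cell signal (CellTiter-Fluor, 30 min, 37 C/5% CO2) was measured in PGC/ERR cells after a 17.5 h compound incubation.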

Retinoic acid receptor RXR-alpha (Homo sapiens), sequence (P19793 whole entry, looked up): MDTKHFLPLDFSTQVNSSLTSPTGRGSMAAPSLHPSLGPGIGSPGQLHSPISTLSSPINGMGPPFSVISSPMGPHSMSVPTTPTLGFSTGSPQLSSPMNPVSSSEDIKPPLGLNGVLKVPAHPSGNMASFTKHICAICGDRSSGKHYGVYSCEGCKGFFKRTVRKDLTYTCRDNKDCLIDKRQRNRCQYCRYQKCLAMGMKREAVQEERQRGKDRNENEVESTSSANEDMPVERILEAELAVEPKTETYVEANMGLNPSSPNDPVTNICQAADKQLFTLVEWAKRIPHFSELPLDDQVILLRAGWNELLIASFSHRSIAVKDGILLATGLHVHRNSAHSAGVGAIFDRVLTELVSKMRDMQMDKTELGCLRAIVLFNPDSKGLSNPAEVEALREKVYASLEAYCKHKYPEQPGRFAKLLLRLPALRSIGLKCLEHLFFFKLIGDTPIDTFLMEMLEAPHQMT

As for `BrCc1cccc(Oc2ccccc2)c1`, the Potency entry in experiment [1], in [6], in experiment [10] and in experiment [13] was “inactive” in each case. In addition, the result in experiment [2], in experiment [3], in [4], in [5], in experiment [7] and in experiment [8] was inactive. Further, the result in [9], in experiment [11] and in experiment [12] was inactive.
Turning to `O=S(=O)(O)CCN1CCN(CCO)CC1`, the Potency entry in experiment [1], in experiment [6] and in [10] was “inactive” each time. Moreover, the molecule was called inactive in [3], in [4], in [5], in experiment [7], in experiment [8] and in [9]. For the same molecule, the result in experiment [14] and in experiment [11] was inactive.
For `O=C(O)c1cc(Br)c(O)c(Br)c1`, the Potency result in experiment [1], in experiment [6] and in experiment [10] was “inactive” each time. Moreover, the molecule was classed as inactive in experiment [2], in experiment [3], in experiment [4], in experiment [5], in experiment [8] and in [15]. In addition, the molecule was called inactive in experiment [9], in experiment [14], in experiment [11] and in experiment [12].
Take `Nc1ncnc(Nc2ccccc2)n1`: the Potency entry in experiment [1], in [6] and in experiment [10] was “inactive” each time. Moreover, the outcome in experiment [2], in experiment [3], in experiment [4], in experiment [5], in experiment [8] and in experiment [15] was inactive. In addition, the outcome in experiment [9], in experiment [11] and in experiment [12] was inactive.
Take `CCOC(=O)c1ncn2c1CN(C)C(=O)c1cc(F)ccc1-2`: the Potency entry in experiment [1], in experiment [6] and in experiment [10] was “inactive” each time. In addition, the molecule was called inactive in experiment [3], in [4], in [7], in experiment [8], in [15] and in experiment [9]. Moreover, the call in [14], in experiment [16] and in experiment [17] was inactive.
For `CCCCCCCCCCCCCC`, the Potency entry in experiment [1], in [6] and in [10] was “inactive” in each case. The outcome in experiment [2], in [3], in experiment [4], in experiment [5], in experiment [8] and in experiment [15] was inactive. Moreover, the molecule was classed as inactive in [9] and in experiment [11].
For `CCO[Si](CCCS)(OCC)OCC`, the Potency entry in experiment [1], in [6] and in experiment [10] was “inactive” throughout. In addition, the call in experiment [3], in experiment [4], in [7], in experiment [8], in experiment [15] and in experiment [9] was inactive. Also, the molecule was classed as inactive in experiment [11] and in experiment [12].
As for `c1ccc2c(c1)ccc1c3ccccc3ccc21`, the Potency entry in [1], in [6] and in [10] was “inactive” in each case. The molecule was classed as inactive in experiment [3], in experiment [4], in [7], in experiment [8], in [9] and in [14]. Besides, the call in [11] and in [12] was inactive. For the same molecule, in [13], the Potency was 3.94 µM (active).
`CCCCNc1ccc(C(=O)OCCN(C)C)cc1`: the Potency result in experiment [1], in experiment [6] and in experiment [10] was “inactive” throughout. Besides, the result in [2], in experiment [3], in [4], in experiment [8], in [15] and in [9] was inactive. In addition, the molecule was called inactive in experiment [14], in experiment [11], in experiment [12], in [16] and in experiment [17].
With `N[C@@H](CCC(=O)N[C@@H](CS)C(=O)NCC(=O)O)C(=O)O`, the Potency entry in experiment [1], in experiment [6] and in experiment [13] was “inactive” each time. In addition, the result in [2], in [3] and in experiment [4] was inactive. The activity, negative = cytotoxicity in experiment [7] was 4.19% [at 19 µM]. The activity change, negative = inhibition in experiment [8] is -1.88% [at 19 µM]. Also, the viability change, negative = cytotoxic in experiment [15] is 4.13% [at 15.8 µM]. The activation in experiment [9] was 1.13% [at 15.8 µM]; in experiment [10], 2.72% [at 15.8 µM]. For the same molecule, the activity change, negative = cytotoxicity in experiment [14] is -1.04% [at 15.8 µM]; in experiment [11], 0.178% [at 19 µM]. The activity, negative = inhibition in experiment [12] was 29.9% [at 19 µM].
On to `CC(C)C(=O)OCc1cccc(OC(=O)[C@@H]2N3C(=O)[C@@H](NC(=O)Cc4ccccc4)[C@H]3SC2(C)C)c1`, for which the Potency entry in experiment [1], in [6] and in [10] was “inactive” in each case. For the same molecule, the call in experiment [2], in experiment [3], in experiment [4], in [7], in experiment [8] and in [9] was inactive. In addition, the result in [14], in experiment [11] and in experiment [12] was inactive.

For the origin of these results see PubChem BioAssay (Tox21).
